ROMK primary = modulates human ROMK potassium channel activity; Tet-inducible ROMK, thallium flux fluorescence; actives lie on both sides; P48048; actives 2% (n = 130,000); AID 1918; B-score at 10 µM;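 active = signal ratio slope over the read window, or its plate-corrected B-score, at least 3 SD from the plate mean, either direction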;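 also: B-score of the F/F0 ratio slope over 7 to 12 s after thallium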
Target sequence (P48048 whole entry, looked up): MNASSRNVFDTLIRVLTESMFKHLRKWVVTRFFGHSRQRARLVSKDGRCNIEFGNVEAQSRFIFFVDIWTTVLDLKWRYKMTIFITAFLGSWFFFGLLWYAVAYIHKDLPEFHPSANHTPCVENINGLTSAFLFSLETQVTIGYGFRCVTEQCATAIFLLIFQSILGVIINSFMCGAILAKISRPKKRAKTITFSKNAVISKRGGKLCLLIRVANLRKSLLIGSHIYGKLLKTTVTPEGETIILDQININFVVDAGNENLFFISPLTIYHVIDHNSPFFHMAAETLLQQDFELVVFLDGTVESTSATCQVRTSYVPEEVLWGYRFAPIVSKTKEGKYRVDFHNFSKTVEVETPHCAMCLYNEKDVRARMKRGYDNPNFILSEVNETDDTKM
Lmaj promast = Leishmania major promastigote growth inhibition | Leishmania major promastigotes, resazurin fluorescence viability | inhibition, % at 10 µM | actives 9% (n = 200,000) | AID 1063; in the data active = inhibition above about 50%;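 also: promastigotes grown with compound for 44 hours at 28 °C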
WT yeast gro inh = growth inhibition of WT yeast, mitochondrial fusion screen. mitochondrial fusion phenotypic screen, WT strain. inhibition, % at 10 µM. actives 2.1% (n = 190,000). AID 1362; in the data active = inhibition above about 58%; tested in S. cerevisiae
Calpain2 inh = blocks pig calpain II enzyme activity | actives 0.37% (n = 220,000) | purified calpain II, fluorogenic peptide substrate, 30 min | inhibition, % at 16 µM;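 active = inhibition above about 50%, limit read from the data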
Cl transport mod = KCC2 (human) Cl- transport modulation. Q9H2X9. KCC2 cells, thallium flux FluoZin-2 fluorescence. B-score of Tl+ flux slope (higher = more flux/activation; lower = inhibition) at 10 µM. actives 2.2% (n = 190,000);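 active = thallium flux slope and its plate-corrected score both differing from the plate sample mean at a set confidence after two filtering rounds, in either direction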;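 also: slope of fluorescence scaled to starting intensity during 10 to 20 s after thallium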
* marks the source's active call; other numbers are inactive results; i = inactive; · = not tested or not shown. In the library only some 12% were active in any assay of this set; here they are far more common.

SMILES | ROMK primary | Lmaj promast | WT yeast gro inh | Calpain2 inh | Cl transport mod
CCOC(=O)c1ccc(N2CCCCC2)c(NS(=O)(=O)c2cccc(C(F)(F)F)c2)c1 | -1.05 | · | · | 15.3 | 1.79
Nc1c2c(nc3ccc(Br)cc13)N(c1ccccc1)CC2 | -0.168 | 100.4* | 0.5 | -104.5 | -0.0728
NC(N)=N/N=C/c1ccc(Br)cc1 | -1.03 | 99.8* | 7.7 | 24.3 | -0.225
Cn1nc(C(=O)Nc2ccc(S(=O)(=O)N3CCCCC3)cc2)c2ccccc2c1=O | 0.581 | 25.9 | -33.5 | 51.4* | 1.34
O=C(Nc1ccc(F)c([N+](=O)[O-])c1)C(=O)c1c(O)[nH]c2ccccc12 | -0.079 | 5.0 | 1.5 | -11.1 | 0.302
COc1ccc(C(=O)Oc2c(CN3CCOCC3)cc(Cl)c3cccnc23)cc1OC | · | 96.6* | 22.7 | · | 0.59
O=C(OCc1nc2ccccc2[n+]([O-])c1C(=O)c1ccccc1)c1cccs1 | 0.296 | 86.4* | 2.4 | 11.9 | 0.477
CC(C)c1cc(Nc2cccc(O)c2)cc(C(C)C)c1O | · | 21.6 | · | · | 0.0408
Cc1cccc(C)c1-n1c(C)nn(CCOc2ccccc2)c1=O | 0.225 | 6.8 | -11.2 | -1.4 | -1.05
Cc1ccc(S(=O)(=O)Nc2cc3c(C(=O)Nc4ccccc4)c(C)oc3c3ccccc23)cc1 | · | 60.7* | 27.1 | -33.7 | 0.0535
O=C(CN(Cc1ccco1)C(=O)CCC(=O)Nc1nccs1)NCc1ccccc1 | 0.971 | -8.9 | 2.4 | -5.3 | -0.549
CC(=O)c1ccc(NC(=O)/C(=C\c2ccccc2)NC(=O)c2ccco2)cc1 | -0.636 | -1.5 | -15.6 | -14.9 | -0.125
COc1ccccc1NC(=O)Nc1ccc(C(=O)N2CCCCC2)cc1 | · | · | · | 1.6 | -0.673
O=C(COC(=O)Cc1n[nH]c(=O)c2ccccc12)Nc1cccc(C(F)(F)F)c1 | -0.874 | 0.0 | -5.3 | -26.0 | -0.0131
CC(=O)Nc1ccc(S(=O)(=O)N2CCN(C)CC2)cc1 | 0.114 | -7.8 | 64.2* | -6.5 | ·
COC(=O)C1CCN(C2=C(NS(=O)(=O)c3ccc(Cl)cc3)C(=O)c3ccccc3C2=O)CC1 | · | · | · | -20.3 | 0.0173
COc1ccc(CNC(=O)Cn2ncn3cccc3c2=O)cc1 | 1.67 | -10.4 | -1.0 | 1.0 | 0.061
Cc1nc(NC(=O)CSc2nc3cccnc3n2Cc2ccccc2)sc1C | -0.376 | 3.0 | 32.7 | 8.2 | -0.299
Cc1ccc(C(C(=O)NC2CCCC2)N(C(=O)Cc2cccs2)c2ccc(C)c(C)c2)o1 (stereo not drawn) | · | 19.3 | 63.1* | 62.5* | ·
O=C(Nc1ccc(N2CCOCC2)cc1)c1cccc(S(=O)(=O)N2CCC(Cc3ccccc3)CC2)c1 | · | -4.3 | -10.4 | -78.4 | -1.54
CSCCCNC(=S)N1CCc2ccccc2C1 | -1.92 | 3.1 | 52.3 | -11.8 | -1.37
CCOC(=O)c1ccccc1NC(=O)c1cn(-c2ccc(C)c(C)c2)c(=O)c2ccccc12 | 1.11 | 98.2* | 5.0 | -11.6 | 0.959
CCC1(C)Cc2ccccc2-c2nc(NCCO)n(-c3ccccc3)c(=O)c21 (stereo not drawn) | -1.1 | 6.4 | 3.6 | i | 1.37
CC(C)OC(=O)c1c(-c2ccc(C(C)C)cc2)csc1NC(=O)C1CCCO1 (stereo not drawn) | 0.0248 | 23.9 | 69.6* | -5.8 | -0.138
COc1ccc(OC)c(C2C=C(C34CC5CC(CC(C5)C3)C4)NC(=S)N2)c1 (stereo not drawn) | · | 99.0* | 76.0* | 24.4 | 1.02
SMILES | ROMK primary | Lmaj promast | WT yeast gro inh | Calpain2 inh | Cl transport mod
Cc1cc(NC(=O)CCCn2ccc([N+](=O)[O-])n2)n(Cc2ccc(F)cc2)n1 | 0.247 | 6.6 | 9.3 | 1.3 | -0.426
COc1cc(C2C(C#N)=C(N)Oc3c2ccc2ccccc32)ccc1OCC(=O)Nc1ccccc1C (stereo not drawn) | · | 23.4 | 19.9 | -32.8 | ·
O=C(c1sc2cccc(F)c2c1Cl)N1CCN(c2ncccn2)CC1 | · | 77.2* | 2.3 | 0.8 | -0.306
O=C(Nc1nc2ccccc2[nH]1)C1CC1 | 0.763 | 4.1 | 12.1 | 11.9 | -0.0551
COc1ccccc1/C=C/C(=O)Oc1cccc2cccnc12 | · | 98.7* | 8.0 | -29.5 | -3.47
Cc1c(C(=O)Nc2ccc(F)cc2)oc2ccc(S(=O)(=O)N3CCC4(CC3)OCCO4)cc12 | -0.139 | 32.6 | 21.8 | -57.9 | 0.181
CC(C)c1ccc(Nc2nc(NCc3ccco3)nc(N3CCOCC3)n2)cc1 | -0.331 | 42.0 | 58.3* | 14.9 | ·
Nc1ccc(C(=O)OCc2nc3cc4ccccc4cc3[nH]2)cc1 | -0.441 | 62.6* | 12.3 | 18.8 | -1.15
C/C(=N/NC(=O)C(O)(c1ccccc1)c1ccccc1)c1ccc([N+](=O)[O-])o1 | -0.404 | 96.2* | -2.3 | 0.3 | 0.409

Screening data as filed in PubChem.
